Holding throughout (conditions): Compound concentration 20.0 uM
Test [1] deals with Tyrosine-protein kinase ABL1 (Homo sapiens) (UniProt P00519).
In test [2] the target is Bromodomain-containing protein 4 (Homo sapiens) (UniProt O60885).
In test [3] the target is Cyclin-dependent kinase 2 (Homo sapiens) (UniProt P24941).
Test [4] addresses Casein kinase I isoform delta (Homo sapiens) (UniProt P48730).
The target in test [5] is Glycogen synthase kinase-3 beta (Homo sapiens) (UniProt P49841).
The target in test [6] is Mitogen-activated protein kinase 1 (Homo sapiens) (UniProt P28482).
Test [7] has as its target T1, Aurora kinase A (Homo sapiens) (UniProt O14965).
T1 sequence (whole entry): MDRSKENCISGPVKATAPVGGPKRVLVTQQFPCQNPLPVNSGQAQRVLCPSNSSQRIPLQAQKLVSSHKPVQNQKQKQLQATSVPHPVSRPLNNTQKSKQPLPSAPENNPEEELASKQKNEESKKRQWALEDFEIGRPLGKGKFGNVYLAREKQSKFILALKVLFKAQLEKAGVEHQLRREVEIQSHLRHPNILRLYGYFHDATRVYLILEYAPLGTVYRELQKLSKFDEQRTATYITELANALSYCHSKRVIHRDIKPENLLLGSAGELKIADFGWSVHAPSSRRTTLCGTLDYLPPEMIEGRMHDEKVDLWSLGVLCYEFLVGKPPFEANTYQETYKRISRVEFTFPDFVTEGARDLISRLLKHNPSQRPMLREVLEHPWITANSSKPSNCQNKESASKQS

Test [8] has as its target T2, Transcription intermediary factor 1-alpha (Homo sapiens) (UniProt O15164).
T2 sequence (whole entry): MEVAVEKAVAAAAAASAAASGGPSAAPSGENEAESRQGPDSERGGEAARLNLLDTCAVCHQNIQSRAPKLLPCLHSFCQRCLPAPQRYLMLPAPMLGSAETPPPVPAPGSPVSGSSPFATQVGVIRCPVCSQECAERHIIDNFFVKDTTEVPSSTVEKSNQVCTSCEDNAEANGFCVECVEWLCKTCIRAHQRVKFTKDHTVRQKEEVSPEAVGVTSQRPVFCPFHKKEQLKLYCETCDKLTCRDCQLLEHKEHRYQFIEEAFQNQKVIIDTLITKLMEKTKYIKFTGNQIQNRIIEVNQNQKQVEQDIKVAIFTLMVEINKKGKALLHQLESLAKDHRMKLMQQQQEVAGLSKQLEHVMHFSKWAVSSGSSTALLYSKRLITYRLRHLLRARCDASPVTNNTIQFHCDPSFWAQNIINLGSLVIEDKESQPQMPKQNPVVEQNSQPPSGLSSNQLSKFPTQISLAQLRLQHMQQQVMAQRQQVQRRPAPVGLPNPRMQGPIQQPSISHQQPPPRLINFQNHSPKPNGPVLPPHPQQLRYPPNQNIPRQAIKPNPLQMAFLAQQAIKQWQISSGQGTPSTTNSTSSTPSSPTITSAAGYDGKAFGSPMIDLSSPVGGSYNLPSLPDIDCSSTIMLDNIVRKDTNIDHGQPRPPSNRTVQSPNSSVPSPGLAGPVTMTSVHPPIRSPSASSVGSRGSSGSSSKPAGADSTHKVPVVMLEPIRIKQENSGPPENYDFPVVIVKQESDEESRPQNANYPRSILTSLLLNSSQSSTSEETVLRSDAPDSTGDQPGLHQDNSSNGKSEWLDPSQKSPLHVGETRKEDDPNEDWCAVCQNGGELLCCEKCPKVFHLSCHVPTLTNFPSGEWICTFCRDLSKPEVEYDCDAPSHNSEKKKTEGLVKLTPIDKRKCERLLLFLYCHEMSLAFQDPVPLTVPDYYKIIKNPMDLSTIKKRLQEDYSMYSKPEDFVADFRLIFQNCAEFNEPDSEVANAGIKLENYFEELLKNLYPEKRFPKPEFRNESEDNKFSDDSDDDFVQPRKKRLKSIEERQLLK

Each structure is given as a SMILES string.

Sequence of Mitogen-activated protein kinase 1 (Homo sapiens) (P28482 whole entry): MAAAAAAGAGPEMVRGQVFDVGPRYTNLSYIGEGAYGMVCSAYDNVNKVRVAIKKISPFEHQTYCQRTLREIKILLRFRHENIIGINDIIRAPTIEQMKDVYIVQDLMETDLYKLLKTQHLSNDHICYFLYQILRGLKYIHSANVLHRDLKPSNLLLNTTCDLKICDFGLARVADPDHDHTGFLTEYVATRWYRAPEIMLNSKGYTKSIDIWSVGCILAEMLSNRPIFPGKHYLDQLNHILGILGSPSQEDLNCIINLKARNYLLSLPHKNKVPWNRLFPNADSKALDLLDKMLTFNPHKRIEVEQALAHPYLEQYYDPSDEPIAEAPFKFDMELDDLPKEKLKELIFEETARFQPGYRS
Sequence of Casein kinase I isoform delta (Homo sapiens) (P48730 whole entry, looked up, canonical isoform): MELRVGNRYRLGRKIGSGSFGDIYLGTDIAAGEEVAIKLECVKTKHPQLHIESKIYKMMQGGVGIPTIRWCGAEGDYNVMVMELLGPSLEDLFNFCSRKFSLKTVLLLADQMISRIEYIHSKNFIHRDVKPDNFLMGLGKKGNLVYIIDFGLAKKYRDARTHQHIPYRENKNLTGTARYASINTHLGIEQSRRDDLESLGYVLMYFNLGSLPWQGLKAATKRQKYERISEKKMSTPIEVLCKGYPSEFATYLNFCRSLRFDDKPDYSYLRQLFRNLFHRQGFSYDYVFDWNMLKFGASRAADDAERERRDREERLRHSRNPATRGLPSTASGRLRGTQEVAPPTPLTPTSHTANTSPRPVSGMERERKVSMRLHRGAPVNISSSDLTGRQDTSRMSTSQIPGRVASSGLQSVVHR
Sequence of Glycogen synthase kinase-3 beta (Homo sapiens) (P49841 whole entry, looked up): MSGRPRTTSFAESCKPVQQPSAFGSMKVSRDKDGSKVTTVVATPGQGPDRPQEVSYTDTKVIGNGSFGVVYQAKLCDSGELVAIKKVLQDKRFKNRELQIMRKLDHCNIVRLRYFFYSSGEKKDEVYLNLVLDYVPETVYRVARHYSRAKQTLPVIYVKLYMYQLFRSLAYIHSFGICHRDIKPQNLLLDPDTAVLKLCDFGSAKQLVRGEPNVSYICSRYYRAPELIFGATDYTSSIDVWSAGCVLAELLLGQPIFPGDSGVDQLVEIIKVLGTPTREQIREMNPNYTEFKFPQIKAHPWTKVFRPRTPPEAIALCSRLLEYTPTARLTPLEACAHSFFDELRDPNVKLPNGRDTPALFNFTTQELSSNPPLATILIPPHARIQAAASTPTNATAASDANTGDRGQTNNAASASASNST
Sequence of Tyrosine-protein kinase ABL1 (Homo sapiens) (P00519 whole entry): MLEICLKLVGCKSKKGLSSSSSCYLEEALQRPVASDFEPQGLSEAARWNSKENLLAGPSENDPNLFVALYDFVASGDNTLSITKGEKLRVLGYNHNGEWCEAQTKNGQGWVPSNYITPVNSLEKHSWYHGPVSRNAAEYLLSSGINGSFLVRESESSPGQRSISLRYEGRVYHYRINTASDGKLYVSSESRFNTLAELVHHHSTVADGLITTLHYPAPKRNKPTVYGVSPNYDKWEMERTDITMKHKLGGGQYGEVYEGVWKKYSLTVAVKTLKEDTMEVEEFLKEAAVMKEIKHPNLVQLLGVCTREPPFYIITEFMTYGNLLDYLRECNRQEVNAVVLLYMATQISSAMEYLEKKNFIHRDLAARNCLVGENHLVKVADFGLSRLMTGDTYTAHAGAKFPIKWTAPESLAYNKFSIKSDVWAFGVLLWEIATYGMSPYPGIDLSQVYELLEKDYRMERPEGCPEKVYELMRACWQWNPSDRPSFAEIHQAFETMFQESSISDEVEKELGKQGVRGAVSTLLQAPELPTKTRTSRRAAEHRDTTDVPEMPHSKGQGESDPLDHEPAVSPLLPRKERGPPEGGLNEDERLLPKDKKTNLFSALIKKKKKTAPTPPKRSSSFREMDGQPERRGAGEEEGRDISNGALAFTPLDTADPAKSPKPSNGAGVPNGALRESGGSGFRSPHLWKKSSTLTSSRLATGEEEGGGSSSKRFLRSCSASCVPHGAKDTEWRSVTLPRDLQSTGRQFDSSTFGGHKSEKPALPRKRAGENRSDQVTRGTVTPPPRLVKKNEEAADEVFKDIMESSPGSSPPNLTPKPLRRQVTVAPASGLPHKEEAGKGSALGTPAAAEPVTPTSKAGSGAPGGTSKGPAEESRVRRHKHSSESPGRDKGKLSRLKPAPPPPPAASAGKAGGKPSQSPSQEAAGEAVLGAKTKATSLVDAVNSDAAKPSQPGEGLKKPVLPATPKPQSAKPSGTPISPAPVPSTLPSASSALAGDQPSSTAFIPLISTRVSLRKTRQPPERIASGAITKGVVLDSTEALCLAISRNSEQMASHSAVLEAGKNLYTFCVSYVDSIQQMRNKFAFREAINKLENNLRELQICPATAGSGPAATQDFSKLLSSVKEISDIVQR

Take `CN(CCCN1c2ccccc2CCc2ccccc21)CC(=O)c1ccc(Cl)cc1`: the ΔTm in test [1] is -0.37 °C; in test [2] it was -0.08 °C; in test [3], 0.04 °C; in test [4] it was -0.19 °C; in test [5], -0.11 °C; in test [6], 0.76 °C. For the same compound, the ΔTm in test [7] is -1.35 °C; in test [8], 0.15 °C.

Turning to `CCCOC(=O)N1CCN(C(=O)c2ccc3c(Cl)cc(-c4ccc(C5(N)CC5)cc4)nc3c2)C[C@H]1C`, the ΔTm was 0.57 °C in test [1]; -1.83 °C in test [2]; 0.05 °C in test [3]; 0.03 °C in test [4]; -1.68 °C in test [5]; -7.2 °C in test [6]. In addition, the ΔTm was 0.93 °C in test [7] and -3.45 °C in test [8].

In the case of `COc1cc(-c2cn(C)c(=O)c3cnccc23)cc(OC)c1CN(C)C`, the thermal shift (ΔTm) in test [1] was 0.4 °C; in test [2] it was -1.71 °C; in test [3] it was 0.82 °C; in test [4], -0.03 °C; in test [5], 0.26 °C; in test [6] it was 0.18 °C. Besides, the ΔTm was -1.01 °C in test [7] and 0.87 °C in test [8].

For `O=C(c1cc(Cc2n[nH]c(=O)c3ccccc23)ccc1F)N1CCn2nc(C(F)(F)F)nc2C1`, the ΔTm in test [1] is 0.72 °C; in test [2] it was -2.42 °C; in test [3], 0.1 °C; in test [4], -0.28 °C; in test [5], -0.21 °C; in test [6], 0.61 °C. Besides, the values for the ΔTm in test [7] and in test [8] were -2.34 °C and -0.51 °C, respectively.

Consider `CCCOc1ccc(CCc2nc3cc(-c4c(C)noc4C)ccc3n2CCN2CCOCC2)cc1`, for which the ΔTm is 0.14 °C in test [1]; 0.27 °C in test [2]; -1.68 °C in test [3]; 0.28 °C in test [4]; 1.16 °C in test [5]; 0.33 °C in test [6]. The values for the ΔTm in test [7] and in test [8] were -1.97 °C and -1.29 °C, respectively.

As for `COc1ccc(-c2c(-c3ccc(C#N)c(F)c3)nc(N3CCC(N)CC3)n(C)c2=O)cc1F`, the ΔTm was 0.65 °C in test [1]; -3.53 °C in test [2]; 0 °C in test [3]; 0 °C in test [4]; -0.33 °C in test [5]; 0.2 °C in test [6]. The results for the ΔTm in test [7] and in test [8] were -2.24 °C and -0.36 °C, respectively.

`COC(=O)[C@@H]1CC2=CC(=O)CC[C@]2(C)[C@@]23O[C@@H]2C[C@@]2(C)[C@@H](CC[C@@]24CCC(=O)O4)[C@H]13`: the ΔTm was 0.55 °C in test [1]; -1.74 °C in test [2]; -0.21 °C in test [3]; 0.47 °C in test [4]; -0.8 °C in test [5]; 0.21 °C in test [6]. The ΔTm in test [7] is -0.81 °C; in test [8], -0.62 °C.

For the compound `CC(C)(F)C[C@H](N[C@@H](c1ccc(-c2ccc(S(C)(=O)=O)cc2)cc1)C(F)(F)F)C(=O)NC1(C#N)CC1`, the ΔTm in test [1] was 0.21 °C; in test [2], -2.13 °C; in test [3], -0.11 °C; in test [4] it was -0.06 °C; in test [5] it was 0 °C; in test [6], -1.51 °C. The ΔTm is -0.27 °C in test [7] and -1.8 °C in test [8].

As to `O=C(N1CCCCC1c1ccccc1)n1cc(-c2ccc(-c3cccc(CO)c3)cc2)nn1` (stereo not drawn), the ΔTm in test [1] is -2.74 °C; in test [2], -2.31 °C; in test [3], -2.39 °C; in test [4] it was -10.5 °C; in test [5], -1.86 °C; in test [6], -9.96 °C. In addition, the shift in melting temperature (ΔTm) was -5.38 °C in test [7] and 2.17 °C in test [8].

As for `OC[C@H]1O[C@@H](c2ccc(Cl)c(Cc3ccc(O[C@H]4CCOC4)cc3)c2)[C@H](O)[C@@H](O)[C@@H]1O`, the ΔTm is 0.58 °C in test [1]; -2.67 °C in test [2]; -0.08 °C in test [3]; -0.33 °C in test [4]; -0.36 °C in test [5]; 0.5 °C in test [6]. The ΔTm in test [7] is -1.72 °C; in test [8], -0.73 °C.

Regarding `O=C(NCCc1cc(C(=O)NO)no1)c1ccc(Cl)c(Cl)c1`, the ΔTm in test [1] is 1.11 °C; in test [2], -2.11 °C; in test [3], 0.66 °C; in test [4] it was 0.6 °C; in test [5] it was -1.05 °C; in test [6] it was 0.3 °C. Also, the results for the ΔTm in test [7] and in test [8] were -0.59 °C and -0.96 °C, respectively.

Broadly, the ΔTm is the change in melting temperature against a reference sample.

For the origin of these results see ChEMBL document CHEMBL5724796, “Tm Shift (DSF) assay results for EUbOPEN Chemogenomics Library” (2024).
